PGC1a acetyl inh: inhibitors of PGC1a acetylation signal, primary screen, cell-based, U2OS, AlphaScreen, inhibitor mode; 0.17% of 350,000 active; inhibition, % at 15.6 µM; AlphaScreen anti-acetyl-lysine; with virally co-expressed GCN5 acetyltransferase; AID 651687, 2012;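 active means every replicate shows inhibition of at least 40%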;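 further: 0% = neutral control wells and 100% = positive control wells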
CaV13 ICDI inh: Disruptors of the CACNA1D IQ motif to Ca2+-dependent inactivation inhibitor domain association, primary screening, Förster resonance energy transfer in intact living …; HEK cells, CFP/YFP FRET ICDI-IQ, plate reader, 10 min; percent FRET-ratio fall versus neutral wells; inhibition, % at 12.3 µM; 0.098% of 340,000 active; AID 743397;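 active means mean replicate inhibition of at least 30% and at least 1% of replicates passing that level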;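 further: 0% = median of the neutral control wells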
GSIS activator: GLuc luminescence reporter in INS-1E cells, primary screen for activators of glucose-dependent secretion of insulin; INS-1E GLuc reporter insulin secretion, 2-3 h; activation, % at 16.6 µM; 0.61% of 370,000 active;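 active means lowest replicate activation of at least 40%, so every replicate reaches that level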;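 further: 0% = median of neutral control wells and 100% = median of IBMX positive control wells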
Ecoli rRNA inh: reduced GFP signal of wild-type E. coli, primary screen, bacterial rRNA inhibitor project, GFP/RFP fluorescence, OD600, single point. E. coli WT GFP vs humanized-ribosome RFP mutants, 24 h; hits give low values; DMSO median 0, no signal -100. 1.6% of 350,000 active. GFP signal change (wild-type ribosome), % (concentration not given with the values);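 active means significant combined selectivity score with lowered wild-type GFP, culture density cut under 30%, mutant RFP and density less affected; inactive means any of these conditions unmet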
DENV2 CPE: inhibitors of DENV2 cytopathic effect, primary screen, cell-based, plate reader, single concentration; 1.7% of 350,000 active; CPE inhibition, % at 9.99 µM; AID 651640, 2012; DENV2-infected cells, cytopathic effect rescue; in the data active means CPE inhibition above about 20%, passing the limit was not always enough; tested in BHK-21 cells;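 further: 0% = median of neutral control wells and 100% = median of positive control wells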
ERAP1 HTS inh: human ERAP1 aminopeptidase inhibitors, primary screen, biochemical, single point, plate reader | recombinant ERAP1, Leu-AMC fluorescence, 60 min | inhibition, % at 10.7 µM | 0.15% of 340,000 active | AID 652197, 2013;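 active means mean replicate inhibition of at least 30%, or all replicates individually reaching that 30% level; inactive means mean below 30% and not every replicate reaching it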;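 further: 0% = neutral control wells and 100% = L-leucinethiol positive control wells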
The depositor's hits bear a star; ! = repeats disagree. A selection: hits, their analogues and other compounds. The true share with any hit is near 3.2%.

How did COc1ccc(NS(=O)(=O)c2cc(NC(=O)c3ccc(=O)[nH]n3)ccc2N2CCOCC2)cc1 do in these assays?
PGC1a acetyl inh: -1.8; CaV13 ICDI inh: -2.1; GSIS activator: 13.3; Ecoli rRNA inh: -27.4*; DENV2 CPE: -4.0; ERAP1 HTS inh: 1.1

How did Nc1nc(Nc2ccccc2)nc(NCc2ccco2)c1[N+](=O)[O-] do in these assays?
PGC1a acetyl inh: 4.0; CaV13 ICDI inh: -12.8; GSIS activator: 41.9

Results for COc1ccc(NC(=O)Nc2cccc3c2O[C@H](CN(C)C(=O)Nc2ccc4c(c2)OCO4)[C@H](C)CN([C@H](C)CO)C3=O)cc1 ?
PGC1a acetyl inh: -2.1; GSIS activator: 14.9; Ecoli rRNA inh: -1.5; DENV2 CPE: 3.6; ERAP1 HTS inh: -0.5

How did Cc1ccc(S(=O)(=O)N(C)C[C@H]2Oc3ccc(NC(=O)CCC(F)(F)F)cc3C(=O)N([C@H](C)CO)C[C@@H]2C)cc1 do in these assays?
PGC1a acetyl inh: 48.4*; GSIS activator: -7.1; Ecoli rRNA inh: -3.6; DENV2 CPE: 29.3*; ERAP1 HTS inh: -2.9

Results for COc1cccc(CNC(=O)C[C@@H]2C=C[C@@H](NC(C)=O)[C@@H](CO)O2)c1 ?
PGC1a acetyl inh: -2.1; GSIS activator: -1.2; Ecoli rRNA inh: 2.1; DENV2 CPE: 2.2; ERAP1 HTS inh: -0.6

Results for CCOC(=O)N1CCc2c(sc(NC(=O)c3ccc(S(=O)(=O)N4CCCC4)cc3)c2C#N)C1 ?
PGC1a acetyl inh: 17.1; CaV13 ICDI inh: -25.0; Ecoli rRNA inh: -12.9; DENV2 CPE: 16.9; ERAP1 HTS inh: 31.2*

How did CCOC(=O)c1[nH]c2cc(OC)c(OC)cc2c1NC(=O)c1ccc2c(c1)OCO2 do in these assays?
PGC1a acetyl inh: -13.8; CaV13 ICDI inh: -5.2; GSIS activator: 69.0*

What do the screens show for `Brc1ccccc1CN1CCN(Cc2c[nH]c3ccccc23)CC1`?
CaV13 ICDI inh: -2.4; GSIS activator: -8.1; Ecoli rRNA inh: -22.6*; DENV2 CPE: 12.8

How did Clc1ccccc1N1CCN(Cc2ccc(Br)o2)CC1 do in these assays?
CaV13 ICDI inh: -13.8; Ecoli rRNA inh: -34.6*; DENV2 CPE: inconclusive; ERAP1 HTS inh: 3.7

What do the screens show for `NNC(=O)c1cccc(O)c1`?
PGC1a acetyl inh: 13.2; CaV13 ICDI inh: -4.1; GSIS activator: 43.4*

How did Cc1cc(OCC(=O)NC2CC(C)(C)NC(C)(C)C2)c(C)cc1Br do in these assays?
GSIS activator: -6.5; Ecoli rRNA inh: 0.5; DENV2 CPE: 42.1*; ERAP1 HTS inh: 0.3

How did COc1cccc(-c2nc3nc(C)cc(C)n3c2NC2CCCC2)c1 do in these assays?
CaV13 ICDI inh: -5.1; GSIS activator: 8.7; Ecoli rRNA inh: 11.1; DENV2 CPE: 29.6*; ERAP1 HTS inh: -0.6

Results for Cn1c2ccccc2c(=O)c2cc(NCCCN3CCOCC3)ccc21 ?
PGC1a acetyl inh: 12.9; CaV13 ICDI inh: -9.5; GSIS activator: 22.5; Ecoli rRNA inh: -19.8; DENV2 CPE: -5.8; ERAP1 HTS inh: 51.6*

Results for CCC(=O)N1CC2(CCN(Cc3cccnc3)CC2)c2c(n(C)c3cc(OC)ccc23)[C@@H]1CO ?
PGC1a acetyl inh: 12.4; GSIS activator: 7.7; Ecoli rRNA inh: -1.7; DENV2 CPE: 4.8; ERAP1 HTS inh: -1.8

What do the screens show for `O=C(C1CCCCC1)N1CC(=O)N2[C@H](CO)[C@H](c3ccc(C#CCc4ccccc4)cc3)[C@H]2C1`?
PGC1a acetyl inh: -14.6; GSIS activator: 20.7; Ecoli rRNA inh: -35.5; DENV2 CPE: 25.1*; ERAP1 HTS inh: 1.6

What do the screens show for `C[C@@H]1CCCCO[C@@H](CN(C)S(=O)(=O)c2ccc(Cl)cc2)[C@@H](C)CN([C@@H](C)CO)C(=O)c2cc(NC(=O)CCCN(C)C)ccc2O1`?
PGC1a acetyl inh: 4.1; GSIS activator: 14.6; Ecoli rRNA inh: -0.7; DENV2 CPE: -15.6; ERAP1 HTS inh: -2.6

What do the screens show for `O=C(C[C@H]1CC[C@@H]2[C@H](COC[C@H](O)CN2Cc2cc(F)ccc2F)O1)N[C@H]1CCN(Cc2ccccc2)C1`?
PGC1a acetyl inh: -5.4; GSIS activator: 2.9; Ecoli rRNA inh: 2.8; DENV2 CPE: 13.5; ERAP1 HTS inh: 0.0

What do the screens show for `CC(C)NC(=O)Nc1cccc2c1O[C@@H](CN(C)C)[C@@H](C)CN(C)C2=O`?
GSIS activator: -17.3; Ecoli rRNA inh: -0.7

What do the screens show for `COc1ccc2c3c(n(C)c2c1)[C@H](CO)N(C(=O)Nc1ccc(F)cc1)CC31CCN(C(=O)c2cccnc2)CC1`?
GSIS activator: -17.8; Ecoli rRNA inh: -3.8; DENV2 CPE: -3.0; ERAP1 HTS inh: 5.1

What do the screens show for `Cc1ccc(-n2c(-c3ccccc3)c[nH]c2=S)cc1`?
CaV13 ICDI inh: -5.0; GSIS activator: 5.0; Ecoli rRNA inh: 13.4; ERAP1 HTS inh: -2.0

How did COc1cc(N(C)C)ccc1C=c1c2ccccc2n2c1cc(-c1ccccc1)[n+]2C do in these assays?
PGC1a acetyl inh: 15.3; CaV13 ICDI inh: -9.3; GSIS activator: -42.7; Ecoli rRNA inh: -76.7; DENV2 CPE: 10.3; ERAP1 HTS inh: 39.7*

Results for Cc1ccc(S(=O)(=O)Nc2ccc3c(c2)C(=O)N([C@H](C)CO)C[C@H](C)[C@@H](CN(C)C(=O)Nc2ccc(C(F)(F)F)cc2)OCCCC[C@H](C)O3)cc1 ?
PGC1a acetyl inh: 14.4; GSIS activator: 6.6; Ecoli rRNA inh: 1.5; DENV2 CPE: -0.5; ERAP1 HTS inh: 5.0

Results for C[C@@H]1CCCCO[C@@H](CN(C)S(=O)(=O)c2cn(C)cn2)[C@H](C)CN([C@@H](C)CO)C(=O)c2cc(NS(=O)(=O)c3ccc(Cl)cc3)ccc2O1 ?
PGC1a acetyl inh: -26.8; GSIS activator: -4.1; Ecoli rRNA inh: -4.0; DENV2 CPE: 28.2*; ERAP1 HTS inh: -2.9

Results for Cc1cccc(NCc2cc(Cl)ccc2O)n1 ?
PGC1a acetyl inh: -9.3; CaV13 ICDI inh: -6.7; GSIS activator: -11.0; Ecoli rRNA inh: -51.7*; DENV2 CPE: -0.3; ERAP1 HTS inh: -0.2

Results for COc1ccc([C@H]2CC(=O)c3c(O)cc(O)cc3O2)cc1O ?
PGC1a acetyl inh: 1.8; CaV13 ICDI inh: 0.7; GSIS activator: -4.3; Ecoli rRNA inh: -23.5*; DENV2 CPE: 5.5; ERAP1 HTS inh: 1.2

Screening data deposited in PubChem BioAssay by Broad Institute.
